54 compounds from ChEMBL document CHEMBL4513216, “Probing the Open Global Health Chemical Diversity Library for Multistage-Active Starting Points for Next-Generation Antimalarials” (ACS Infect Dis, 2020) can be followed below.

Among all 69,000 compounds or so, about 8,600 (12%) showed an effect of 50% or more. What follows is part of a selection rich in strong results, with near analogues and random picks from the rest.

In the assay the test system is Plasmodium berghei. The assay can be described thus: Screen against P. berghei liver stage (PbLuc), transformed with Luciferase, at 10uM. Particulars: tested at 10 uM. It is filed as functional, HepG2.
With `Cn1cc(CN2C[C@@H]3COC[C@]3(C(=O)NCc3ccccn3)C2)cn1`, the INHIBITION was found to be 13.7%. To `Cc1ccc(N2CC[C@H]3OCC[C@@]3(C(=O)N3CCCC3)C2)nn1` belongs 40.1%; to `O=C(NCCc1ccccn1)N1CCOC(c2ccccc2Cl)C1` (centres undefined), -4.63%. To `Cc1ncc(CN(C)Cc2nc3cc(Cl)ccc3n2C)s1` belongs 74%; to `Cc1nc(CCNC(=O)N2CCC(Cc3cnn(C)c3)C2)cs1` (centres undefined), -4.74%; to `CC(C)c1nnc2n1CCN(Cc1nc3c(F)cccc3[nH]1)C2`, -65%. `Cc1ncc(CNCC(=O)NC2CCCCC2)n1-c1ccccc1`: the INHIBITION amounted to 65%. The value for `CC1=Nc2c(c(=O)[nH]n2C(C)C)C(c2ccc3c(c2)OCCO3)S1` (centres undefined) was -14.1%. Regarding `O=C(c1cccc(C2CCNC2)c1)N1CCC(c2ccncc2)CC1` (centres undefined), the INHIBITION is reported as -19.1%.

Turning to `COc1cc(C)nc(N2CCN(C(=O)c3cc(C)no3)CC2)n1`, the INHIBITION stood at 19.2%.

For `Cc1cc(CC(=O)NC2CCCN(c3ccccc3Cl)C2=O)n[nH]1` (centres undefined), the INHIBITION came to 8.44%. To `CC1CN(C)CCN1C(=O)c1cccn1Cc1ccncc1` (centres undefined) belongs 8.08%; to `Cc1ccc(CNC(=O)Nc2nccs2)cn1`, -31.8%. The value for `Cc1noc(C)c1-c1n[nH]c2c1CN(S(=O)(=O)c1cccs1)CC2` was 61.8%; that for `CC(=O)NCCc1ccc(S(=O)(=O)N(C)C(C)CC(C)C)s1` (centres undefined) was 68.2%; that for `O=C(NCCc1ccccc1)N1CCCCC1C1OCCO1` (centres undefined) was 25.7%. The value for `Cc1cc(C)n(C2CCN(S(=O)(=O)N3CCC(C)CC3)CC2)n1` was 19.3%. For `Cc1cc(F)ccc1CNCCn1cccn1`, the INHIBITION is recorded as 30.1%. For the compound `NCc1n[nH]c(-c2ccc(F)cc2)n1`, the INHIBITION is recorded as -19.7%. For the compound `Cc1cccc(CN2CCC3(CCN(c4ncccn4)CC3)C2=O)c1`, the INHIBITION came out at 42%. To `Cc1ccnc(NCCNC(=O)C2CC3(CCNCC3)CN2C)c1` (centres undefined) belongs -17.9%. To `CN(C)CCN1C[C@@H]2CN(C(=O)c3ccsc3)C[C@@H]2C1=O` belongs 3.47%; to `c1cncc(-c2nnn3c2COCC(CNC2CCOCC2)C3)c1` (centres undefined), 33.4%. The value for `CCOC(=O)CN1CCC2(CC1)CC(=O)c1ccc(OC)cc1O2` was 72.4%; that for `Cn1cc(N2CCCC(NCc3cccc4c3OCCCO4)C2)cn1` (centres undefined) was 11.1%; that for `CCc1cnc(CN(C)C2CCN(CCS(C)(=O)=O)C2)o1` (centres undefined) was 36.8%. Turning to `CN(C(=O)Cc1ccc(NC(=O)NC2CCC2)cc1)c1ccccc1`, the INHIBITION came out at 55.3%. For `CC1(C)CNC(=O)c2nc(CCCN3CCCC3)[nH]c2C1`, the INHIBITION was 83.2%. Turning to `Cc1nnn2c1COC(CNCc1ccncc1)C2` (centres undefined), the INHIBITION is listed as 39.3%. `CC(C)(C)NC(=O)c1ccn(COc2c(Cl)cccc2Cl)n1`: the INHIBITION was 20.9%. The value for `c1ccc(-c2nc3c(c(NCc4nnc5n4CCC5)n2)CCNC3)cc1` was 39.4%; that for `COc1ncc(NS(=O)(=O)c2ccc(F)c(F)c2)c(OC)n1` was 11.6%. For `CCCN(CC(F)F)C(=O)CCc1c(C)nc2cc(O)nn2c1C`, the INHIBITION is 4.1%. `Cc1cc(C(=O)N(C)S(C)(=O)=O)ccc1F`: the INHIBITION amounted to 61%.

`CCOCC1CN(S(=O)(=O)N(C)C)Cc2cnn(C)c21` (centres undefined): the INHIBITION is 33.5%. To `Cc1nn(C)c(Cl)c1C1CCCN1C(=O)c1cnccn1` (centres undefined) belongs 25.1%; to `COc1cc(C)c(C(C)Nc2ncc(C(N)=O)cc2Cl)cc1OC` (centres undefined), -37.7%; to `CCC1=N[C@@]2(CC[C@@H]3CN(C(=O)Nc4ccccc4)C[C@@H]32)C(=O)N1C`, 26.3%.

With `COc1cc2nc3n(c(=O)c2cc1OC)CCN(C(=O)C(C)(C)C)CC3`, the INHIBITION is on record as 32.3%. For the compound `Cc1cnn(CC(=O)N2CCC(Nc3ccc(C)nn3)CC2)c1`, the INHIBITION was 39.95%. `CC(=O)Nc1nc(C(=O)NC(C)c2ccc(F)c(F)c2)cs1` (centres undefined): the INHIBITION is given as -31.8%.

In the case of `COc1ccc(C(C)N2CCC(C(=O)N(C)C)CC2)cc1Cl` (centres undefined), the INHIBITION was found to be 24.8%.

For the compound `Cc1nc(CC(=O)N2CCC(c3ccn4nccc4n3)CC2)cs1`, the INHIBITION is given as 23.9%. Regarding `Cc1nc(C2CCCCN2S(C)(=O)=O)no1` (centres undefined), the INHIBITION was found to be -4.87%. To `COc1cccc2c1OCC(Cc1cnc(N)c(C)c1)C2` (centres undefined) belongs 14.5%; to `CCS(=O)(=O)NCc1cccnc1N1CCCC(O)C1` (centres undefined), 89.1%; to `COC(=O)CCc1c(C)nn(-c2nc(C)cc(=O)[nH]2)c1C`, -12.6%.

`c1cc(CN2CCC(n3cc(CN4CCCC4)nn3)CC2)cs1`: the INHIBITION is given as 42.1%. To `COc1cccc(N2CC3(CCN(c4cc(OC)ncn4)C3)CC2=O)c1` (centres undefined) belongs 34.6%; to `Cc1noc(C)c1CN1CCn2cc(CN3CCCCC3)nc2C1`, -33.1%. As for `Cc1nc(CNCC2Cn3nncc3CO2)cs1` (centres undefined), the INHIBITION was 5.89%. With `CN(C)CCCn1ccnc1C1CCCN(c2ncc(Cl)cc2F)C1` (centres undefined), the INHIBITION was 17.5%. Turning to `NC(=O)c1ccc(CN2C(=O)C3(CCNCC3)Nc3ccccc32)cc1`, the INHIBITION was 67%. As for `Cc1cccc(-n2ncc3c2CCCC3NCc2cnn(C)c2C)c1C` (centres undefined), the INHIBITION came to 33.4%.
